About 79,000 compounds went through this panel and 15% of them were active in at least one assay; those are over-represented in the sample as a whole. Active and inactive are the calls of the source. Rule as the data show it: active = growth inhibition above about 70%; inactive = the rest.
How the values were obtained:
[1] = NCI Yeast Anticancer Drug Screen. Data for the wt1 strain (AID 149);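 also: 0% = growth of vehicle-treated wt1 cultures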; conditions: S. cerevisiae wt1 strain (SPY 50644) growth inhibition, active compounds read high
Outline: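 Yeast wt1 strain exposed to compounds; growth inhibition measured relative to vehicle-treated controls.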

[2] = NCI Yeast Anticancer Drug Screen. Data for the rad50EPP+ strain (AID 151);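 also: 0% = growth of vehicle-treated control cultures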; conditions: S. cerevisiae rad50 mutant strain, active compounds read high
Outline: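 Compounds were applied to the rad50EPP+ yeast strain, which bears a defined DNA repair alteration, and growth inhibition was determined relative to vehicle-treated cultures.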

[3] = NCI Yeast Anticancer Drug Screen. Data for the mgt1 strain (AID 153); conditions: S. cerevisiae mgt1 mutant growth inhibition, active compounds read high
Outline: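 Strain: mgt1 yeast, one of a set carrying defined DNA damage repair or cell cycle control alterations. Compound-treated growth compared with vehicle.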

[4] = NCI Yeast Anticancer Drug Screen. Data for the rad50 strain (AID 155);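 also: 0% = growth of vehicle-only cultures of the same strain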; conditions: S. cerevisiae rad50 strain growth inhibition, active compounds read high
Outline: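 Yeast carrying a defined DNA repair defect were exposed to test compounds, and growth was compared with vehicle-treated controls to give percent inhibition.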

[5] = NCI Yeast Anticancer Drug Screen. Data for the mec2-1 strain (AID 157); conditions: S. cerevisiae mec2-1 strain, active compounds read high
Outline: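 Strain: mec2-1 (DNA repair/cell cycle alteration). Compound exposure, then growth measured; inhibition expressed relative to vehicle.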

[6] = NCI Yeast Anticancer Drug Screen. Data for the rad14 strain (AID 159);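 also: 0% = growth of vehicle-treated control cultures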; conditions: S. cerevisiae rad14 strain growth inhibition, active compounds read high
Outline: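 Yeast cells carrying a defined DNA-repair defect were exposed to compounds, and growth inhibition was calculated relative to vehicle-treated control cultures.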

[7] = NCI Yeast Anticancer Drug Screen. Data for the sgs1 mgt1 strain (AID 161);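 also: 0% = growth of cultures given vehicle only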; conditions: S. cerevisiae sgs1 mgt1 strain, active compounds read high
Outline: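 Read-out: growth inhibition vs vehicle controls. Cells: mutant yeast strain deficient in DNA damage repair.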

[8] = NCI Yeast Anticancer Drug Screen. Data for the CLN2oe strain (AID 163);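 also: 0% = growth of vehicle-only control cultures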; conditions: S. cerevisiae CLN2oe strain, active compounds read high
Outline: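 Growth of a genetically modified yeast strain is measured after compound exposure and compared with cultures given vehicle alone.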

[9] = NCI Yeast Anticancer Drug Screen. Data for the cln2 rad14 strain (AID 165);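 also: 0% = growth equal to vehicle treated cultures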; conditions: S. cerevisiae cln2 rad14 strain, active compounds read high
Outline: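 Compounds are applied to the cln2 rad14 yeast strain, and growth is then compared with that of vehicle-treated cultures to give inhibition.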

[10] = NCI Yeast Anticancer Drug Screen. Data for the bub3 strain (AID 167); conditions: S. cerevisiae bub3 mutant strain, active compounds read high
Outline: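 Compounds were applied to a genetically altered yeast strain carrying a cell-cycle control defect. Growth inhibition was scored against vehicle-treated controls.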

[11] = NCI Yeast Anticancer Drug Screen. Data for the wt2 strain (AID 169);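 also: 0% = growth of vehicle-treated yeast cultures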; conditions: S. cerevisiae wt2 strain growth inhibition, active compounds read high
Outline: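 This strain belongs to a panel of yeast strains with defined genetic alterations in DNA damage repair or cell cycle control. Compounds are applied, and growth inhibition is measured against vehicle-treated cultures.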

[12] = NCI Yeast Anticancer Drug Screen. Data for the mlh1 strain (AID 171);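 also: 0% = growth of vehicle-treated control cultures of the same strain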; conditions: S. cerevisiae mlh1 strain growth inhibition, active compounds read high
Outline: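 Growth of the mutant yeast strain after compound exposure, expressed as inhibition relative to vehicle-only controls.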

[13] = NCI Yeast Anticancer Drug Screen. Data for the sgs1 strain (AID 173);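 also: 0% = growth of vehicle-only control cultures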; conditions: S. cerevisiae sgs1 mutant, active compounds read high
Outline: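 Growth of a yeast strain bearing a defined genetic alteration is measured after compound treatment. Inhibition is expressed relative to vehicle-only controls.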

[14] = NCI Yeast Anticancer Drug Screen. Data for the mlh1 rad18 strain (AID 175); conditions: S. cerevisiae mlh1 rad18 strain growth inhibition, active compounds read high
Outline: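 Read-out is yeast growth inhibition, calculated against vehicle-only controls. The compound was applied to a strain engineered with DNA damage repair alterations.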

[15] = NCI Yeast Anticancer Drug Screen. Data for the rad18 strain (AID 177); conditions: S. cerevisiae rad18 mutant growth inhibition, active compounds read high
Outline: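 Growth of the mutant yeast strain after compound exposure, normalised to vehicle-only cultures.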

[16] = at 5.0 µM (retest, dose inferred, filed as 0.5)
[17] = at 50.0 µM (retest, dose inferred, filed as 5.0)

Measured: growth inhibition

NC(=O)c1c([N+](=O)[O-])cc(C(F)(F)F)cc1[N+](=O)[O-]
active: [4]; at 50.0 µM 97.8% | [5]; at 50.0 µM 97.2% | [7]; at 50.0 µM 98.4% | [9]; at 50.0 µM 84.3% | [10]; at 50.0 µM 93.1% | [14]; at 50.0 µM 97.8%
inactive: [1]; at 1.2 µM 0% | [1]; at 3.7 µM 0% | [1]; at 11.0 µM 0% | [1]; at 33.0 µM 2% | [1]; at 100.0 µM 2% | [2]; at 1.2 µM 1% | [2]; at 3.7 µM 5% | [2]; at 11.0 µM 7% | [2]; at 33.0 µM 16% | [2]; at 100.0 µM 40% | [3]; at 1.2 µM 3% | [3]; at 3.7 µM 5% | [3]; at 11.0 µM 4% | [3]; at 33.0 µM 6% | [3]; at 100.0 µM 6% | [4]; at 1.2 µM -1% | [4]; at 3.7 µM 0% | [4]; [16] -6% | [4]; at 11.0 µM -1% | [4]; at 33.0 µM 3% | [4]; [17] -4% | [4]; at 100.0 µM 11% | [5]; at 1.2 µM 0% | [5]; at 3.7 µM 0% | [5]; [16] 18% | [5]; at 11.0 µM 0% | [5]; at 33.0 µM 3% | [5]; [17] 3% | [5]; at 100.0 µM 10% | [6]; at 1.2 µM 2% | [6]; at 3.7 µM 0% | [6]; at 11.0 µM 0% | [6]; at 33.0 µM 0% | [6]; at 100.0 µM 1% | [7]; [16] 5% | [7]; [17] 2% | [8]; at 1.2 µM 2% | [8]; at 3.7 µM -1% | [8]; at 11.0 µM -4% | [8]; at 33.0 µM -5% | [8]; at 100.0 µM -4% | [9]; [16] 8% | [9]; [17] 22% | [10]; at 1.2 µM -1% | [10]; at 3.7 µM -1% | [10]; [16] 7% | [10]; at 11.0 µM 0% | [10]; at 33.0 µM -1% | [10]; [17] 23% | [10]; at 100.0 µM 5% | [11]; at 1.2 µM 0% | [11]; at 3.7 µM 1% | [11]; at 11.0 µM 3% | [11]; at 33.0 µM 4% | [11]; at 100.0 µM 8% | [12]; at 1.2 µM -2% | [12]; at 3.7 µM 2% | [12]; at 11.0 µM 2% | [12]; at 33.0 µM 3% | [12]; at 100.0 µM 8% | [13]; at 1.2 µM 1% | [13]; at 3.7 µM 3% | [13]; at 11.0 µM 5% | [13]; at 33.0 µM 11% | [13]; at 100.0 µM 19% | [14]; [16] 55% | [14]; [17] 12% | [15]; at 1.2 µM 0% | [15]; at 3.7 µM 2% | [15]; at 11.0 µM 4% | [15]; at 33.0 µM 6% | [15]; at 100.0 µM 16%

Source: PubChem BioAssay (NCI)
